# A selection: hits, their analogues and other compounds. The true share with any hit is near 7.4%.
# FLuc modulator: qHTS profiling assay for firefly luciferase inhibitor/activator using purifed enzyme and Km concentrations of substrates (counterscreen for miR-21 project) | purified FLuc, Km substrates, luminescence inhibition | Luciferin 4-monooxygenase (Photinus pyralis), P08659 | 360,000 compounds, 6.9% hits | Potency, µM (series often up to 57.5 µM), for inactives: at the highest dose activity change, negative = inhibition, hits mostly inhibitors;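 note: plate controls were vehicle for no effect and reference inhibitor for full effect; nearly all actives have a fitted effect of over 55% in size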
# Target sequence (P08659 whole entry, looked up): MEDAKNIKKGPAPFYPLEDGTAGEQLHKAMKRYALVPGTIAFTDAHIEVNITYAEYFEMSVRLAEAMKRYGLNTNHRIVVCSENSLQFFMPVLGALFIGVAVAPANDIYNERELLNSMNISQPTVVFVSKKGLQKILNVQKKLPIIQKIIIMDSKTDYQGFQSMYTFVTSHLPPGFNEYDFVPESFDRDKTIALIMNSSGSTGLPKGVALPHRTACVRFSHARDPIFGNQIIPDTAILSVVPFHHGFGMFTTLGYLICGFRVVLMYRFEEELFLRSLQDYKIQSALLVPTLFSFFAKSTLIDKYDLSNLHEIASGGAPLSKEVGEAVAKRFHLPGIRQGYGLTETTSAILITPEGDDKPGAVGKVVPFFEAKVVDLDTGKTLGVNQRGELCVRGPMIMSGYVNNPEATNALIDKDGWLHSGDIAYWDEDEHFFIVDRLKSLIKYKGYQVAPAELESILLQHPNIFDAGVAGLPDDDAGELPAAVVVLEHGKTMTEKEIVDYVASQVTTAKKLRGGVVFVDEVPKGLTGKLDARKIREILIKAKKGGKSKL
#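 Purified P. pyralis luciferase, 10 nM final, with Km-level 10 uM D-luciferin and 10 uM ATP in 50 mM Tris acetate pH 7.5, 10 mM Mg acetate, 0.01% Tween-20, 0.05% BSA; 6-point qHTS titration about 60 µM downward; luminescence read.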
# ELG1 genotox: qHTS screen for small molecules that induce genotoxicity in human embryonic kidney (HEK293T) cells expressing luciferase-tagged ELG1 | HEK293T ELG1-luciferase reporter, luminescence, 16 h | Potency, µM (highest dose often 46 µM), inactives show at the top dose activity change, positive = activation, hits mostly activators | 330,000 compounds, 1.3% hits | AID 504466, 2011; note: % of control where 0% means no effect; nearly all actives have a fitted effect of over 60% in size
#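 ELG1-luciferase HEK293T cells, 2,000/well; compound pinned in; 16 hr, 37 °C, 5% CO2; ONE-Glo, 30 min RT; luminescence on CCD imager.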
# NPC1 prom act: qHTS Assay for NPC1 Promoter Activators; Huh7 NPC1 promoter luciferase reporter, 24 h; Potency, µM (top dose mostly 9.22 µM), without a hit: at the top dose activation, hits mostly activators; 320,000 compounds, 2.4% hits; note: % of control where 0% means no effect; nearly all actives have a fitted effect of over 60% in size
#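 Stable NPC1-promoter luciferase Huh7 line; cpd (DMSO) 24 h, 37 °C, 5% CO2; Amplite luciferase reagent 10 min RT; luminescence readout. qHTS format.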
# Rab9 prom act: qHTS Assay for Rab9 Promoter Activators; Huh7 Rab9 promoter-luciferase reporter, luminescence, 24 h; AID 485297, 2010; 320,000 compounds, 2.8% hits; Potency, µM (doses to about 9.22 µM), without a hit: at the top dose activation, negative = inhibition, usual class: activators; note: % of control where 0% means no effect; nearly all actives have a fitted effect of over 60% in size
#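 Stable Rab9-luc Huh7, 1500 cells/well, 2 h settle; cmpd in DMSO, 24 h, 37 °C/5% CO2; luciferase reagent 10 min RT; luminescence.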
# SMN2 splice enh: qHTS Assay for Enhancers of SMN2 Splice Variant Expression | HEK293 SMN2-luciferase splicing reporter, luminescence, 30-36 h | Potency, µM (doses to about 46.1 µM), without a hit: at the highest dose activity change, positive = activation, usual class: activators | 210,000 compounds, 2.8% hits | AID 1458, 2008; note: % of control where 0% means no effect; nearly all actives have a fitted effect of over 55% in size
#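 qHTS luciferase splicing reporter: luminescence rises when SMN2 exon 7 is included in transfected HEK293 cells. Compound exposure lasted 30-36 h at 37C, with 4.5 mM final sodium butyrate as control, followed by a ONE-Glo read.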
# Starred values were filed as active, the others as inactive; ? = inconclusive; · = not tested or not shown; [ ] = remark or other dose. Calls come from the whole dose curve; as a rule, active = well fitted curve in the direction sought with a large enough effect; inconclusive = small, poorly fitted or top-dose-only effect, or another doubt; inactive = no such curve, though single readings can be large; an effect the other way counts as inactive or inconclusive. Potency is the fitted concentration of half-maximal effect.
SMILES,FLuc modulator,ELG1 genotox,NPC1 prom act,Rab9 prom act,SMN2 splice enh
Cc1c(C(=O)N2CCCC2)oc2c1-c1nn(CC(=O)NCc3ccccc3Br)cc1CC2,-18.6%,·,·,·,·
Cc1nnc(NC(=O)Oc2ccccc2)s1,0.5%,2.1%,2.2%,-1.5%,5.6%
CCOC(=O)c1c(C)nc(C)c(C(=O)OCC)c1-c1cccc(N)c1,-2.2%,-7.5%,-9.7%,-0.8%,22.4µM*
COC(=O)c1ccc(/C=C/C(=O)c2ccc(OC)c(OC)c2)cc1,?,2.5%,-3.0%,2.4%,-5.4%
CC(=O)[C@]1(O)CCC2C3CC(C)C4=CC(=O)C=CC4(C)[C@@]3(F)C(O)C[C@]21C (stereo not given in full),·,·,·,·,5.1%
O=C(c1ccccc1)c1cc2ccc(O)cc2oc1=O,19µM*,5.6%,23.1%,13.7%,0.5%
CC(C)(C)c1ccc(OCC(=O)N/N=C/c2ccc(N3CCOCC3)cc2)cc1,5.36µM*,0.3%,-0.2%,-8.6%,-1.9%
COc1ccc2nc(N3CCC(O)CC3)c(C#N)cc2c1,15.1µM*,6.3%,19.4%,4.7%,-9.2%
O=C(CCN1C(=O)c2ccccc2C1=O)NCCC1=CCCCC1,21.3µM*,29.9%,?,2.51µM*,13.9%
Cc1cc(Cl)ccc1OCC(=O)N1CCN(c2ncccn2)CC1,-1.1%,-2.6%,1.7%,-10.4%,-17.6%
N#C/C(=N\Nc1ccc([N+](=O)[O-])cc1)C(N)=S,16.9µM*,-14.9%,24.4%,20.0%,·
CCN(CC)S(=O)(=O)c1cc(C(=O)NC2CCCCC2)ccc1C,7.57µM*,?,2.82µM*,3.98µM*,?
Cc1ccc(C(=O)/C=C/C(=O)c2ccc(C)cc2)cc1,?,-10.6%,-4.0%,1.0%,-105.2%
CCCOc1cccc(-c2cc(C(=O)N/N=C/c3cccnc3)c3ccccc3n2)c1,7.57µM*,-15.1%,2.3%,-4.2%,·
CC(=O)Nc1cccc(NC(=O)CSc2nnc3ccc(-c4ccncc4)nn23)c1,-1.8%,0.5%,-5.5%,-2.2%,·
CN(C)c1ccc(/C=C/C(=O)c2c(O)c3ccccc3oc2=O)cc1,21.3µM*,10.1%,23.6%,?,·
Cc1ccc(NC(=O)CN(C)C(=O)c2cc(-c3ccco3)nc3ccccc23)cc1,23.9µM*,-4.2%,-3.7%,0.6%,·
CC(C)c1cnc2c(c1SCC(=O)Nc1ccccc1C(F)(F)F)c(=O)n(C)c(=O)n2C,1.4%,·,·,·,·
Cn1c(CCN2CCOCC2)nc2cc(NC(=O)c3cccs3)ccc21,0.6%,-0.7%,-2.8%,-4.0%,7.2%
CC1=C(C(=O)Nc2cccnc2)C(c2cccc(F)c2)n2nc(SCc3ccccc3)nc2N1 (stereo not given),0.3%,·,·,·,9.7%
O=C(NCCCO)c1nc2ccccc2s1,-10.4%,16.2%,9.4%,2.6%,6.2%
CN(C)C(=O)COc1ncnc2scc(-c3ccc(F)cc3)c12,0.4%,-1.1%,-4.9%,1.1%,0.4%
Cc1cc(C)n2c(SCC(=O)N(C)C3CCCCC3)nnc2n1,-0.8%,0.3%,0.5%,1.2%,2.6%
COc1ccccc1CN1CC[C@@]2(CCCN(C(=O)c3cnccn3)C2)C1,·,·,·,·,5.1%
Cc1ccccc1-c1nc(-c2cccnc2)no1,10.7µM*,?,?,?,?
SMILES,FLuc modulator,ELG1 genotox,NPC1 prom act,Rab9 prom act,SMN2 splice enh
NS(=O)(=O)c1cccc(NC(=O)c2cccc(Oc3ccccc3)c2)c1,10.7µM*,3.8%,6.1%,6.2%,·
O=C(CNS(=O)(=O)c1ccc(Br)s1)NCCc1ccc(Cl)cc1,-3.4%,0.4%,-0.1%,-2.5%,·
CCCSc1ccc2nc(-c3ccccc3)cn2c1,0.0849µM*,?,0.708µM*,0.447µM*,·
CC1=NN(C(N)=S)C(=O)C1N=Nc1cccc(Cl)c1C (stereo not given),10.7µM*,7.2%,?,3.55µM*,·
CN=C1NN=C(c2cc(C)n(-c3ccc(Cl)cc3)c2C)CS1,4.78µM*,?,3.98µM*,2.51µM*,-7.3%
O=S(=O)(Nc1ccc(Br)cn1)c1ccc2ccccc2c1,-7.8%,2.6%,-4.7%,2.8%,·
O=C(COC(=O)c1c2c(nc3ccccc13)CCCC2)c1cccs1,10.7µM*,-8.0%,10.6%,2.2%,-6.0%
CCOCC(=O)Nc1nc2ccc(S(C)(=O)=O)cc2s1,?,7.4%,2.0%,15.8%,?
COc1cccc(/C=N/N=C(\N)c2nonc2N)c1O,?,18.3µM*,?,2.51µM*,?
COc1ccc(Cc2nc3ccc(C(=O)N4CCOCC4)cc3o2)cc1,13.5µM*,18.3µM*,3.16µM*,3.98µM*,·
Cc1ccc(-n2ncc3c(NNC(=O)c4ccco4)ncnc32)cc1Cl,8.49µM*,?,14.8%,9.2%,·
O=c1c2ccccc2nc(N/N=C/c2c(O)ccc3ccccc23)n1O,1.9µM*,-0.3%,-20.5%,-30.5%,-74.2%
COc1cc(C(=O)Nc2cccc(C(C)=O)c2)cc(OC)c1OC,-24.0%,1.3%,-2.0%,-2.6%,·
CC(=O)Nc1ccc(S(=O)(=O)Nc2ccc(S(=O)(=O)Nc3nc(C)cc(C)n3)cc2)cc1,-1.1%,-2.3%,-2.1%,-0.1%,·
Cc1ccsc1C(=O)Nc1ccccc1N1CCOCC1,19µM*,-2.1%,6.1%,-5.9%,5.7%
Cc1onc(-c2ccccc2)c1C(=O)N1CCN(c2ncccc2C(F)(F)F)CC1,0.6%,-19.7%,0.7%,-2.6%,·
O=C(N/C(=N\O)c1ccccc1)Nc1ccc(Cl)cc1,16.9µM*,?,1.1%,-5.1%,·
COc1cc2nc(-c3ccc(Br)o3)oc(=O)c2cc1OC,2.9%,5.8%,-3.1%,2.1%,-5.7%
CCc1nn2c(=O)cc(COC(=O)c3ccccc3NC(=O)c3ccc(C(C)(C)C)cc3)nc2s1,5.36µM*,·,·,·,·
COCC(=O)n1nc(-c2ccccc2)nc1NCc1ccc(N(C)C)cc1,16.9µM*,?,?,?,?
CC(C)(C)Nc1oc(-c2ccccc2)nc1-c1ccc(C(F)(F)F)cc1,·,·,·,·,9.1%
O=C1c2ccccc2C(=O)N1Cc1nc(-c2ccccn2)no1,-14.8%,·,·,·,-12.9%
COc1ccc(-c2noc(C3CCCN(C(=O)c4ccccc4)C3)n2)cc1 (stereo not given),19µM*,-0.1%,0.1%,-4.6%,·
CC(=O)Nc1nc2ccc(C(=O)NC3CCCCC3)cc2s1,-17.2%,0.2%,-1.2%,2.2%,-3.1%
COc1cccc(OC)c1C(=O)Nc1nc2c(s1)CCc1ccccc1-2,-0.7%,·,·,·,11.5%
O=C(c1cc2c(=O)n3ccccc3nc2s1)N1CCOCC1,19µM*,4.11µM*,2.82µM*,3.16µM*,11.2µM*

# Bioassay records (PubChem)
